Experiment [1] can be described thus: growth inhibition of DIPG glioma cells, dose response, cell-based, SU-DIPG-XVII, MIPE5.0, CellTiter-Glo, qHTS (AID 1347060; cut-off not given, nearly all actives have AC50 up to about 26 µM;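 on AC50: cells exposed to compound for 48 hours before viability readout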). The conditions noted are these: SU-DIPG-XVII viability, CellTiter-Glo ATP luminescence.
Experiment [2] is described as follows: growth inhibition of DIPG glioma cells, dose response, cell-based, JHH-DIPG-1, MIPE4.0, CellTiter-Glo, qHTS (AID 1347062; cut-off not given, nearly all actives have AC50 up to about 27 µM;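 on AC50: cells exposed to compound for two days before readout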). Conditions: JHH-DIPG-1 viability, CellTiter-Glo ATP luminescence.
Experiment [3] can be described thus: growth inhibition of DIPG glioma cells, dose response, cell-based, SU-DIPG-XIII, MIPE5.0, CellTiter-Glo, qHTS (AID 1347064; cut-off not given, nearly all actives have AC50 up to about 23 µM;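 on AC50: cells exposed to compound for 48 hours before the viability read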). Conditions: SU-DIPG-XIII viability, CellTiter-Glo ATP luminescence.
Experiment [4] can be described thus: viability loss in pontine glioma line – cell-based, SU-DIPG-XXV, MIPE5.0, CellTiter-Glo, qHTS, dose response (AID 1347065; cut-off not given, nearly all actives have AC50 up to about 26 µM;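 further: cells exposed to compound for 48 hours before ATP readout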). Conditions: CellTiter-Glo ATP luminescence.
Experiment [5] is described as follows: SU-DIPG-VI glioma cell viability, MIPE4.0 library, CellTiter-Glo luminescence, qHTS (AID 1347066; cut-off not given, nearly all actives have AC50 up to about 30 µM;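 further: cells exposed to compound for 48 hours before readout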). The conditions noted are these: CellTiter-Glo ATP luminescence.
Experiment [6] in a line: JHH-DIPG-1 glioma cell viability, MIPE5.0 library, CellTiter-Glo luminescence, qHTS (AID 1347067; cut-off not given, nearly all actives have AC50 up to about 26 µM;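 further: cells exposed to compound for 48 hours before readout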). The conditions noted are these: JHH-DIPG-1 glioma viability, CellTiter-Glo ATP luminescence.
A short description of experiment [7]: SU-DIPG-XXV glioma cell viability, MIPE5.0 library, qHTS (AID 1347068; cut-off not given, nearly all actives have IC50 up to about 30 µM;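 on IC50: cells exposed to compound for 48 hours before viability readout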).
The nature of experiment [8]: ovarian cancer cell viability with rucaparib, profiling panel, oncology-focused library, rucaparib conditional (AID 1508598). Conditions: patient-derived ovarian cancer cells, CellTiter-Glo viability, 144 h, hits give low values.

The structures appear in SMILES notation. Unmarked numbers belong to inactive results. Results filed as inconclusive are left out. Active and inactive are the calls of the source.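 How the source made its calls, unless noted: active means normalized viability below 100% at a tested concentration; inactive means the rest.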

From PubChem BioAssay come the findings set out here.

For the compound `CN(C(=O)c1ccc(F)cc1C(F)(F)F)C1CCN(c2nnc(-c3ccnn3C)c3ccccc23)CC1`, the compound was classed as inactive in experiment [1], in experiment [2], in experiment [3], in experiment [4], in experiment [5] and in experiment [6]. Also, the compound was classed as inactive in experiment [7].
As for `C[C@@H]1CN(Cc2ccc(F)cc2)[C@@H](C)CN1C(=O)c1cc2c(C(=O)C(=O)N(C)C)cn(C)c2cc1Cl`, the compound was called inactive in experiment [1], in experiment [2], in experiment [3] and in experiment [7].
With `O=S(=O)(O)c1ccc2cc(N=Nc3cc(S(=O)(=O)O)c4cccnc4c3O)ccc2c1`, the compound was classed as inactive in experiment [1], in experiment [2], in experiment [3], in experiment [4], in experiment [5] and in experiment [6]. In experiment [7], the result was inactive.
With `O=C(O)CCNc1cc(N2CCc3ccccc3CC2)nc(-c2ccccn2)n1`, the outcome in experiment [1], in experiment [2], in experiment [3], in experiment [4], in experiment [5] and in experiment [6] was inactive. The compound was called inactive in experiment [7].
Regarding `COc1ccc(/C=C\c2cc(OC)c(OC)c(OC)c2)cc1NC(=O)[C@H](N)CO`, the half-maximal activity concentration (AC50) is 83.3 nM (active) in experiment [1]; 20.9 nM (active) in experiment [2]; 590 nM (active) in experiment [3]; 148 nM (active) in experiment [4]; 235 nM (active) in experiment [6]. Besides, the IC50 in experiment [7] was 332 nM (active).
For the compound `CCC[C@H](Nc1nc(-c2ccc(NC(=O)NCC)c(OC)c2)ncc1C)c1cccnc1`, the AC50 in experiment [1] is 132 nM (active); in experiment [2], 14.8 nM (active); in experiment [3] it was 186 nM (active); in experiment [4], 118 nM (active); in experiment [6], 132 nM (active). In addition, the viability was 92.2% (active) in experiment [8] (at 0.000305 µM, OCI-C5x cells, with rucaparib 10 µM, 100% = cells with rucaparib alone); 101% in experiment [8] (at 0.000305 µM, OCI-C5x cells, without rucaparib); 107% in experiment [8] (at 0.000305 µM, OCI-P5x cells, with rucaparib 20 µM, 100% = cells with rucaparib alone); 99.6% (active) in experiment [8] (at 0.000305 µM, OCI-P5x cells, without rucaparib); 104% in experiment [8] (at 0.00122 µM, OCI-C5x cells, with rucaparib 10 µM, 100% = cells with rucaparib alone); 103% in experiment [8] (at 0.00122 µM, OCI-C5x cells, without rucaparib). Moreover, the viability in experiment [8] (at 0.00122 µM, OCI-P5x cells, with rucaparib 20 µM, 100% = cells with rucaparib alone) was 103%; in experiment [8] (at 0.00122 µM, OCI-P5x cells, without rucaparib), 97.7% (active); in experiment [8] (at 0.00488 µM, OCI-C5x cells, with rucaparib 10 µM, 100% = cells with rucaparib alone) it was 104%; in experiment [8] (at 0.00488 µM, OCI-C5x cells, without rucaparib), 110%; in experiment [8] (at 0.00488 µM, OCI-P5x cells, with rucaparib 20 µM, 100% = cells with rucaparib alone) it was 100%; in experiment [8] (at 0.00488 µM, OCI-P5x cells, without rucaparib) it was 90.5% (active). The viability was 98.1% (active) in experiment [8] (at 0.0195 µM, OCI-C5x cells, with rucaparib 10 µM, 100% = cells with rucaparib alone); 30.6% (active) in experiment [8] (at 0.0195 µM, OCI-C5x cells, without rucaparib); 85.4% (active) in experiment [8] (at 0.0195 µM, OCI-P5x cells, with rucaparib 20 µM, 100% = cells with rucaparib alone); 15.9% (active) in experiment [8] (at 0.0195 µM, OCI-P5x cells, without rucaparib); 35.4% (active) in experiment [8] (at 0.0781 µM, OCI-C5x cells, with rucaparib 10 µM, 100% = cells with rucaparib alone); 23.5% (active) in experiment [8] (at 0.0781 µM, OCI-C5x cells, without rucaparib). The viability is 51.3% (active) in experiment [8] (at 0.0781 µM, OCI-P5x cells, with rucaparib 20 µM, 100% = cells with rucaparib alone); 13% (active) in experiment [8] (at 0.0781 µM, OCI-P5x cells, without rucaparib); 39.7% (active) in experiment [8] (at 0.313 µM, OCI-C5x cells, with rucaparib 10 µM, 100% = cells with rucaparib alone); 22.5% (active) in experiment [8] (at 0.313 µM, OCI-C5x cells, without rucaparib); 44.4% (active) in experiment [8] (at 0.313 µM, OCI-P5x cells, with rucaparib 20 µM, 100% = cells with rucaparib alone); 11% (active) in experiment [8] (at 0.313 µM, OCI-P5x cells, without rucaparib). Besides, the viability in experiment [8] (at 1.25 µM, OCI-C5x cells, with rucaparib 10 µM, 100% = cells with rucaparib alone) was 38% (active); in experiment [8] (at 1.25 µM, OCI-C5x cells, without rucaparib) it was 23.4% (active); in experiment [8] (at 1.25 µM, OCI-P5x cells, with rucaparib 20 µM, 100% = cells with rucaparib alone) it was 41.8% (active); in experiment [8] (at 1.25 µM, OCI-P5x cells, without rucaparib), 9.8% (active); in experiment [8] (at 5 µM, OCI-C5x cells, with rucaparib 10 µM, 100% = cells with rucaparib alone), 39.3% (active); in experiment [8] (at 5 µM, OCI-C5x cells, without rucaparib) it was 25.1% (active). Moreover, the viability was 50.6% (active) in experiment [8] (at 5 µM, OCI-P5x cells, with rucaparib 20 µM, 100% = cells with rucaparib alone) and 10.1% (active) in experiment [8] (at 5 µM, OCI-P5x cells, without rucaparib).
In the case of `CN[C@H]1CCc2cc(OC)c(OC)c(OC)c2-c2ccc(OC)c(=O)cc21`, the AC50 in experiment [1] was 105 nM (active); in experiment [2] it was 14.8 nM (active); in experiment [3] it was 132 nM (active); in experiment [4], 166 nM (active); in experiment [6], 148 nM (active). Besides, the IC50 in experiment [7] is 148 nM (active).
As for `COc1cc(N2CCC(N3CCN(C)CC3)CC2)ccc1Nc1ncnc(Nc2ccccc2S(=O)(=O)C(C)C)n1`, the AC50 in experiment [1] is 6610 nM (active); in experiment [2], 14800 nM (active); in experiment [3], 5250 nM (active); in experiment [4] it was 3720 nM (active); in experiment [6], 16600 nM (active). For the same compound, in experiment [7], the compound was called inactive.
